# Results taken from PubChem BioAssay (NCATS).
# Inconclusive results are not listed. Calls of active or inactive are those of the source. Unless noted, calls come from the whole dose curve; as a rule, active = well fitted curve in the direction sought with a large enough effect in the repeat runs; inconclusive = weak or mixed curves; inactive = no such curve, though single readings can be large; an effect the other way counts as inactive or inconclusive.
# What was measured:
# [1] = molecular target: Cytochrome P450 2D6 (Homo sapiens) (UniProt P10635); assay: Cytochrome P450 family 2 subfamily D member 6 (CYP2D6) small molecule antagonists: luciferase biochemical (cell-free) qHTS assay (AID 1645840); note: nearly all actives have a fitted effect of over 55% in size; note: potency is the fitted concentration of half-maximal effect
# Method in brief: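 P450-Glo CYP2D6 system: proluciferin substrate converted by enzyme to luciferin, read by luminescence proportional to activity. Enzyme-substrate mix with compound 10 min at room temperature, then NADPH regeneration 1 h before detection reagent.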
# [2] = molecular target: Cytochrome P450 2C9 (Homo sapiens) (UniProt P11712); assay: Cytochrome P450 family 2 subfamily C member 9 (CYP2C9) small molecule antagonists: luciferase biochemical (cell-free) qHTS assay (AID 1645842); note: nearly all actives have a fitted effect of over 55% in size; note: potency is the fitted concentration of half-maximal effect
# Method in brief: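 P450-Glo CYP2C9 system: proluciferin substrate with enzyme in mix containing 0.4% BSA, 10 min at room temperature, then NADPH regeneration solution added and incubated 1 h at 37C. Detection reagent stopped reaction; luminescence read after 20 min as RLU.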
# [3] = molecular target: Rap guanine nucleotide exchange factor 3 (Homo sapiens) (UniProt O95398); assay: Confirmatory qHTS for antagonist of cAMP-regulated guanine nucleotide exchange factor 3 (EPAC1) (AID 1645880; active = well fitted curve in the direction sought with a large enough effect; an effect the other way counts as inactive or inconclusive; note: nearly all actives have a fitted effect of over 55% in size; note: potency is the fitted concentration of half-maximal effect)
# Method in brief: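 Released BODIPY-GDP fluoresces less than Rap1-bound BODIPY-GDP; the signal is followed at 480/540 nm at 5-min intervals over 30 min, after 5 min at room temperature. Reactions contain 100 nM EPAC1, 250 nM RAP1B-BODIPY-GDP and 50 uM GDP; results are normalized to ATA and DMSO.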
# [4] = molecular target: Rap guanine nucleotide exchange factor 3 (Homo sapiens) (UniProt O95398); assay: Confirmatory qHTS for agonist of cAMP-regulated guanine nucleotide exchange factor 3 (EPAC1) (AID 1645881; active = well fitted curve in the direction sought with a large enough effect; an effect the other way counts as inactive or inconclusive;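 note: EPAC1 catalysed release of BODIPY-GDP from Rap1B seen as fluorescence loss; nearly all actives have a fitted effect of over 75% in size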)
# [5] = molecular target: Rap guanine nucleotide exchange factor 4 (Homo sapiens) (UniProt Q8WZA2); assay: Confirmatory qHTS for agonist of cAMP-regulated guanine nucleotide exchange factor 4 (EPAC2) (AID 1645884; active = well fitted curve in the direction sought with a large enough effect; an effect the other way counts as inactive or inconclusive;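 note: nucleotide exchange releases bodipy-GDP from Rap1 and this lowers its fluorescence; nearly all actives have a fitted effect of over 65% in size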)
# [6] = molecular target: Rap guanine nucleotide exchange factor 4 (Homo sapiens) (UniProt Q8WZA2); assay: Confirmatory qHTS for antagonist of cAMP-regulated guanine nucleotide exchange factor 4 (EPAC2) (AID 1645885; active = well fitted curve in the direction sought with a large enough effect; an effect the other way counts as inactive or inconclusive; note: nearly all actives have a fitted effect of over 25% in size; note: potency is the fitted concentration of half-maximal effect)
# [7] = molecular target: Rap guanine nucleotide exchange factor 3 (Homo sapiens) (UniProt O95398); assay: Counterscreen qHTS for antagonist of cAMP-regulated guanine nucleotide exchange factor 3 (EPAC1) (AID 1645888; active = well fitted curve in the direction sought with a large enough effect; an effect the other way counts as inactive or inconclusive)
# Method in brief: (§1)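 Rap1B-BODIPY-GDP 250 nM + GDP 50 uM; cpds 7-pt, final 9.74 nM–152 uM (activator mode) or from 7.32 nM upwards (inhibitor mode); RT; FI 480/540 nm at 5 and 30 min, then ± cAMP, reread.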
# [8] = molecular target: Rap guanine nucleotide exchange factor 3 (Homo sapiens) (UniProt O95398); assay: Counterscreen qHTS for agonist of cAMP-regulated guanine nucleotide exchange factor 3 (EPAC1) (AID 1645889; active = well fitted curve in the direction sought with a large enough effect; an effect the other way counts as inactive or inconclusive; note: nearly all actives have a fitted effect of over 40% in size)
# Method in brief: as §1
# [9] = molecular target: Tumor susceptibility gene 101 protein (Homo sapiens) (UniProt Q99816); assay: qHTS Assay for Iinhibitors of HIV-1 Budding by Blocking the Interaction of PTAP/TSG101: Hit Validation (AID 651600; active = well fitted curve in the direction sought with a large enough effect; an effect the other way counts as inactive or inconclusive; note: potency is the fitted concentration of half-maximal effect; nearly all actives have a fitted effect of over 70% in size)
# Method in brief: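 Compounds are added to the Tsg101 binding domain (10 uM final) in pH 7.5 HEPES buffer. FITC-PTAP peptide follows at 50 nM final. After 20 min at r.t., polarized FITC emission is measured.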
# Cytochrome P450 2D6 (Homo sapiens), sequence (P10635 whole entry, looked up): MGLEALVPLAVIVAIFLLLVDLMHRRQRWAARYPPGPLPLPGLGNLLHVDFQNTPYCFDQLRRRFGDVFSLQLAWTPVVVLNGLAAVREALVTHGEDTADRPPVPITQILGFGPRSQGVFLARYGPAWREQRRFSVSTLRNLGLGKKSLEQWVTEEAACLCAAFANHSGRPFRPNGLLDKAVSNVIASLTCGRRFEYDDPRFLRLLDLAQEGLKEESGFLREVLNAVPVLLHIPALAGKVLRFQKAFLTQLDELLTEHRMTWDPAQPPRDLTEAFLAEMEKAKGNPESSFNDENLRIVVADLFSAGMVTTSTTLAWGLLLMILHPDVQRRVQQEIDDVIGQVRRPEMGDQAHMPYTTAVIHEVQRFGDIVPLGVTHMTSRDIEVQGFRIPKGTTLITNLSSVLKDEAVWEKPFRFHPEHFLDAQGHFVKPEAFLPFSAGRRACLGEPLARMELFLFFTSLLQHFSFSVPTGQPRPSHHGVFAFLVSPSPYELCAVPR
# Cytochrome P450 2C9 (Homo sapiens), sequence (P11712 whole entry, looked up): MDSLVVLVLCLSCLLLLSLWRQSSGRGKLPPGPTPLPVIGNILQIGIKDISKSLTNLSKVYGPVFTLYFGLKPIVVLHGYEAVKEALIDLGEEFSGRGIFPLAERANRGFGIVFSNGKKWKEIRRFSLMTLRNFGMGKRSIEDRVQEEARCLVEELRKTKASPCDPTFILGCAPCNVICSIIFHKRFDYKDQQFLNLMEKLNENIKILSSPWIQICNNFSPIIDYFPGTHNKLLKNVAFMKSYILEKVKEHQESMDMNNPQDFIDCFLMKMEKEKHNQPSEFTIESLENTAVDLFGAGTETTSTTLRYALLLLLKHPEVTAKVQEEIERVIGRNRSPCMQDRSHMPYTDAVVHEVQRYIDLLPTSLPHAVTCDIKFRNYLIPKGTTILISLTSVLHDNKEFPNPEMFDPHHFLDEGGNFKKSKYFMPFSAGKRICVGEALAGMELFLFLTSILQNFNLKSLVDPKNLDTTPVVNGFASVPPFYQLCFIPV
# Rap guanine nucleotide exchange factor 4 (Homo sapiens), sequence (Q8WZA2 whole entry, looked up): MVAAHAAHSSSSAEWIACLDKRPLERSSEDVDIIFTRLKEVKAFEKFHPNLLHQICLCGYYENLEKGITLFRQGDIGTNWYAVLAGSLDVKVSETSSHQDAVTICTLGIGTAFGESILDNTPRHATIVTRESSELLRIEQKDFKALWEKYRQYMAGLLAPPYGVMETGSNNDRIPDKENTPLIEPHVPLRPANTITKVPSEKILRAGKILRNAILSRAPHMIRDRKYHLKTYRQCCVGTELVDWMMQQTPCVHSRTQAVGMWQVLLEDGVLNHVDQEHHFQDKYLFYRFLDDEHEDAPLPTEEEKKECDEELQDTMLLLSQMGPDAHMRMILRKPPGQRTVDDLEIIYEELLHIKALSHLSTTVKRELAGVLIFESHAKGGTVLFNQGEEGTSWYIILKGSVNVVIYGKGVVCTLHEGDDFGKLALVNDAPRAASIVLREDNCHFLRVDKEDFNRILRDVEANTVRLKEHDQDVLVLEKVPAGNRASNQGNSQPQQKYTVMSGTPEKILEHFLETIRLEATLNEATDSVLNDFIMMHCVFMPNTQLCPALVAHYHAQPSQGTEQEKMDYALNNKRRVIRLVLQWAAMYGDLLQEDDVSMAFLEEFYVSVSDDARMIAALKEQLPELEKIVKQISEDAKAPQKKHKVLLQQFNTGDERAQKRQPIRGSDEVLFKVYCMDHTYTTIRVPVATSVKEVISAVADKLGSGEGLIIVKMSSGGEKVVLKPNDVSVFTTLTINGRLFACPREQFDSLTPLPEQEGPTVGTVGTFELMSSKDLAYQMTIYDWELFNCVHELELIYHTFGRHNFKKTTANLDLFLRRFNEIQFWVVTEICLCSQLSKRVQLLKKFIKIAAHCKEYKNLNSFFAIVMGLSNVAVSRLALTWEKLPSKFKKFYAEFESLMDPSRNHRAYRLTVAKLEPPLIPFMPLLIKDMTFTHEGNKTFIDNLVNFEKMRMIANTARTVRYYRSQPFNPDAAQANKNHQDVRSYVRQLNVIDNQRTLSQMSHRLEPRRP
# Rap guanine nucleotide exchange factor 3 (Homo sapiens), sequence (O95398 whole entry, looked up): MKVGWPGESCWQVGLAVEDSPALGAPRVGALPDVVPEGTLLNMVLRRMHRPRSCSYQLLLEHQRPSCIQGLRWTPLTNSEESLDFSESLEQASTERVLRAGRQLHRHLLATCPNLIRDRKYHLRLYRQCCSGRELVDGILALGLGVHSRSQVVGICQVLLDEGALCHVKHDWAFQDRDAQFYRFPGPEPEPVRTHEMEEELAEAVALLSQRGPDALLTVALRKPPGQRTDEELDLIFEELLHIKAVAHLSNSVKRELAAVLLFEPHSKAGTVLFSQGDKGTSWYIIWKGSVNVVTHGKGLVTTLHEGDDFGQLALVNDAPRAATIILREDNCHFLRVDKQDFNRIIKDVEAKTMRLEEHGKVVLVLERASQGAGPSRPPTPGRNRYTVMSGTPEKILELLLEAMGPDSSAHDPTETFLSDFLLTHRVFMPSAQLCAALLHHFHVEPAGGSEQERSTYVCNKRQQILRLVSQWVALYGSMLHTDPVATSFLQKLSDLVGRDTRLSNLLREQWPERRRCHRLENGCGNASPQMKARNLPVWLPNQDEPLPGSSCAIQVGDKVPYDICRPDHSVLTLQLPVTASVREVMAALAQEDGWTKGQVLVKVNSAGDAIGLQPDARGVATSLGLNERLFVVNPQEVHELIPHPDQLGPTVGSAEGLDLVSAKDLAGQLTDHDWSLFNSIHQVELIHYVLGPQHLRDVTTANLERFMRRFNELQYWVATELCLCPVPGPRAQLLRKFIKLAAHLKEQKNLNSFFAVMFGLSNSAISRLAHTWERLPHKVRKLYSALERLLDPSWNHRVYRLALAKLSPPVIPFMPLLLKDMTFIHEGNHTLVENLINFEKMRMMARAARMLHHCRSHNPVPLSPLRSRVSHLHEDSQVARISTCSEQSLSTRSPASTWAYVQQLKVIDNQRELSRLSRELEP
# Tumor susceptibility gene 101 protein (Homo sapiens), sequence (Q99816 whole entry, looked up, the tested form may be a part): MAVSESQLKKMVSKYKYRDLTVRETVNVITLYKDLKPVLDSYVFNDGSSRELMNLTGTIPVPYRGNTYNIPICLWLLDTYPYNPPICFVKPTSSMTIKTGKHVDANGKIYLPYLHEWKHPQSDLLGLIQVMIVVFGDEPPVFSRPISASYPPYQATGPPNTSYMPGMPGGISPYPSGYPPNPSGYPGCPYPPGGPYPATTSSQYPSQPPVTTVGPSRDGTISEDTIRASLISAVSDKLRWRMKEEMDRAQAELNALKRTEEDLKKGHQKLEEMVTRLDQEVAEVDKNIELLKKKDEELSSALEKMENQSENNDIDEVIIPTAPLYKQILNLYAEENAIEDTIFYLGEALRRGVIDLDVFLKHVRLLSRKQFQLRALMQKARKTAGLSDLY
smiles,measurement,setting,value
Cc1ccc2nc(-c3ccccn3)c(Nc3ccccc3C)n2c1,Potency,[1],21.3 µM (active)
same,Potency,[2],1.9 µM (active)
COc1cccc(-c2oc3ccc(C)cc3c(=O)c2O)c1,Potency,[1],7.56 µM (active)
same,Potency,[2],7.56 µM (active)
Cc1ccc(C)c(N2CCN(C(=O)C3CCN(S(=O)(=O)c4ccc5[nH]c(=O)oc5c4)CC3)CC2)c1,Potency,[1],inactive
same,Potency,[2],2.13 µM (active)
CN(C)S(=O)(=O)c1ccc(S(=O)(=O)N(Cc2ccccc2Cl)C[C@@H]2CCCO2)cc1,Potency,[1],inactive
same,Potency,[2],9.52 µM (active)
CC(C)c1ccc(Nc2c(-c3ccccn3)nc3ccccn23)cc1,Potency,[1],26.8 µM (active)
same,Potency,[2],1.2 µM (active)
Cc1ncc(Cl)cc1NCc1ccc(C(=O)N[C@@H](CC2CCCC2)C(=O)NC2CC2)s1,Potency,[1],15.1 µM (active)
same,Potency,[2],8.49 µM (active)
Cc1ccc(NC(=O)CSc2nc3ccccc3c3nc(CCn4cncc4C)nn23)cc1F,Potency,[1],3.79 µM (active)
same,Potency,[2],0.536 µM (active)
CC(NC(=O)C(=O)Nc1c2c(nn1-c1ccccc1)CSC2)c1ccccc1 (stereo not given),Potency,[1],inactive
same,Potency,[2],3.38 µM (active)
Cc1ccn2c(Nc3ccccc3C)c(-c3ccccn3)nc2c1,Potency,[1],19 µM (active)
same,Potency,[2],0.952 µM (active)
O=C(NCc1ccco1)c1ccc2c(c1)N(Cc1cccc(Cl)c1)C(=O)c1ccccc1S2=O (stereo not given),Potency,[1],1.2 µM (active)
same,Potency,[2],1.34 µM (active)
Cc1oc(-c2cccc(Cl)c2)nc1Cn1c(SCc2ccccc2F)nc2ccncc21,Potency,[1],4.77 µM (active)
same,Potency,[2],7.56 µM (active)
COc1cc(C(=O)NC(c2ccc(Cl)cc2)c2cc(Cl)c3cccnc3c2O)cc(OC)c1OC (stereo not given),Potency,[1],inactive
same,Potency,[2],10.7 µM (active)
CC1=C(C(=O)Nc2cccc(C(N)=O)c2)C(c2ccccc2Cl)N=C(Nc2nc3ccccc3o2)N1 (stereo not given),Potency,[1],8.49 µM (active)
same,Potency,[2],0.19 µM (active)
Cc1noc(/C=C/c2cccs2)c1S(=O)(=O)N1CCC(C(=O)NCc2ccc(Cl)cc2)CC1,Potency,[1],2.39 µM (active)
same,Potency,[2],0.213 µM (active)
CC[C@H](CO)Nc1cc(NCc2ccc(-c3ccccn3)cc2)c2ncn(C(C)C)c2n1,Potency,[1],16.9 µM (active)
same,Potency,[2],1.34 µM (active)
COC(=O)c1cc(S(C)(=O)=O)ccc1OC,Potency,[1],inactive
same,Potency,[2],inactive
CCc1ccc(C2=CC(c3cccc(OC)c3OC)n3c(nc4ccccc43)N2)cc1 (stereo not given),Potency,[1],16.9 µM (active)
same,Potency,[2],3.79 µM (active)
Cc1ccc(Nc2nc3ccccc3c3nnc(C)n23)c(C)c1,Potency,[1],inactive
same,Potency,[2],5.35 µM (active)
N#Cc1ccccc1Cn1nnc2c(=O)[nH]c(C3CCCN(S(=O)(=O)c4ccc(F)cc4)C3)nc21 (stereo not given),Potency,[1],0.849 µM (active)
same,Potency,[2],1.69 µM (active)
Cc1ccc(C(=O)c2cn(CC(=O)Nc3ccc4c(c3)OCCO4)c3nc(C)ccc3c2=O)cc1,Potency,[1],inactive
same,Potency,[2],9.52 µM (active)
COCCCNC(=O)C(=O)Nc1c2c(nn1-c1cccc(Cl)c1)CSC2,Potency,[1],inactive
same,Potency,[2],8.49 µM (active)
CCc1cccc(CC)c1-n1c(CC(C)C)c(C(=O)N2CCNCC2)cc(-c2nc(-c3ccc(Cl)cc3)cs2)c1=O,Potency,[1],9.52 µM (active)
same,Potency,[2],10.7 µM (active)
Oc1cccc(C(Nc2ccccn2)c2ccc3cccnc3c2O)c1Cl (stereo not given),Potency,[1],13.5 µM (active)
same,Potency,[2],10.7 µM (active)
same,Potency,[3],inactive
same,Potency,[4],inactive
same,Potency,[5],inactive
same,Potency,[6],inactive
O=C(CC1N=C2c3ccccc3N=C(SCc3ccc(F)cc3)N2C1=O)NC1CCCCC1 (stereo not given),Potency,[1],3.01 µM (active)
same,Potency,[2],2.68 µM (active)
COc1ccccc1Cn1cc(C(=O)c2ccc(Cl)cc2)c(=O)c2cc3c(cc21)OCCO3,Potency,[1],2.68 µM (active)
same,Potency,[2],2.68 µM (active)
CCOC(=O)c1ccc(NC(=O)CSc2cc(-c3ccccc3)nc(C)n2)cc1,Potency,[1],inactive
same,Potency,[2],0.952 µM (active)
Cc1ccc(S(=O)(=O)N[C@@H]2CCCC[C@H]2O)cc1,Potency,[1],inactive
same,Potency,[2],inactive
CCNC(=O)N1CCN(C(=O)c2cnc3cc(OC)ccc3c2N2CCC(C)(C#N)CC2)CC1,Potency,[1],inactive
same,Potency,[2],2.39 µM (active)
COc1ccc(CNC(=O)C(=O)Nc2c3c(nn2-c2ccccc2)CSC3)cc1,Potency,[1],inactive
same,Potency,[2],3.38 µM (active)
Oc1c(C(c2ccccc2)N2CCN(c3cccc(Cl)c3)CC2)sc2nc(-c3ccco3)nn12 (stereo not given),Potency,[1],13.5 µM (active)
same,Potency,[2],5.35 µM (active)
same,Potency,[3],47.8 µM (active)
same,Potency,[4],inactive
same,Potency,[5],inactive
same,outcome,[6],inactive [at 12.7 µM]
CC1(C)CC1C(=O)NC(=CCCCCSCC(N)C(=O)O)C(=O)O (stereo not given),Potency,[1],inactive
same,Potency,[2],inactive
COc1cc(=O)n2c(c1C(=O)NCc1ccc3c(c1)OCO3)CCN(C(=O)c1ccc(C)cc1C)CC2,Potency,[1],10.7 µM (active)
same,Potency,[2],19 µM (active)
CC(C)(C)c1ccc(-c2nc(SCCCOc3ccccc3)n3[nH]c(=O)cc3n2)cc1,Potency,[1],inactive
same,Potency,[2],10.7 µM (active)
same,Potency,[3],60.1 µM (active)
same,Potency,[4],inactive
same,Potency,[5],inactive
same,Potency,[6],inactive
same,Potency,[7],inactive
same,Potency,[8],inactive
CCCOCc1cc(CN2CCN(c3ccccc3OC)CC2)c(O)c2ncccc12,Potency,[1],13.5 µM (active)
same,Potency,[2],7.56 µM (active)
Cc1ccc(Cn2c(Cc3ccccc3)nc3ccccc32)cc1,Potency,[1],10.7 µM (active)
same,Potency,[2],13.5 µM (active)
same,Potency,[3],inactive
same,Potency,[4],inactive
same,Potency,[6],inactive
same,Potency,[7],inactive
same,Potency,[8],inactive
O=c1c2c(on1Cc1ccccc1)CCNCC2,Potency,[1],inactive
same,Potency,[2],10.7 µM (active)
Cc1ccc2c(c1)-c1c(c(C(=O)N3CCN(c4cc(C)ccc4C)CC3)nn1C)CS2,Potency,[9],18.3 µM (active)
same,Potency,[1],inactive
same,Potency,[2],2.39 µM (active)
same,Potency,[3],inactive
same,Potency,[4],inactive
same,Potency,[5],inactive
same,Potency,[6],3.79 µM (active)
same,Potency,[7],inactive
same,Potency,[8],inactive
